Shown are actives, neighbours in structure and some others; about 7.6% of the full set was active somewhere.
Gal4-VP16 FLuc – inhibits Gal4-VP16 luciferase reporter, ROR gamma counter-screen | Drosophila S2 Gal4-VP16 UAS-luciferase, luminescence, 20 h | Potency, µM (doses to about 53.6 µM), inactives show at the top dose activity, negative = inhibition, usual class: inhibitors | hit rate 3.5% among 310,000;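 further: Gal4-VP16 expression switched on by copper sulfate through the metallothionein promoter; potency means the concentration at half of the fitted maximal effect; on the % scale 0 is the no-effect control and ±100 the full control effect; nearly all actives have a fitted effect of over 50% in size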
BRCA1 expr up – BRCA1 expression activation. MCF7-BRCA1-FFLuc reporter, luminescence, 48 h; response scale: scaled: vehicle 0%, 10 µM genistein 100%. AID 624202. Potency, µM (doses to about 46.1 µM), for the others: at the highest dose activation, hits mostly activators. hit rate 1.1% among 380,000; further: potency means the concentration at half of the fitted maximal effect; nearly all actives have a fitted effect of over 80% in size
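Luminescence from a BRCA1-driven firefly luciferase in MCF7 cells was the read-out, taken 15 min after substrate addition following 48 h compound exposure at 37 °C. Data were normalized to a 10 microM genistein control and DMSO vehicle.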
ELG1 DNA repair – blocks ELG1-dependent DNA repair in HEK293T cells | HEK293T ELG1-luciferase reporter, luminescence, 16 h; DNA damage induced by 5-fluorouridine | Potency, µM (series often up to 46.1 µM), for the others: top-dose activity change, negative = inhibition, actives largely listed as inhibitors | hit rate 2.3% among 330,000 | AID 504467; further: potency means the concentration at half of the fitted maximal effect; on the % scale 0 is the no-effect control and ±100 the full control effect; nearly all actives have a fitted effect of over 55% in size
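Reporter activity after DNA damage by 5-fluorouridine is monitored. Compound-treated cells incubate 16 hr at 37 °C, then ONE-Glo is added for 30 min before luminescence reading.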
RORgamma inh – blocks mouse ROR gamma transcriptional activity | Drosophila S2 Gal4-RORgamma UAS-luciferase reporter, 20 h | Potency, µM (series often up to 53.6 µM), for the others: at the top dose activity change, negative = inhibition, actives largely listed as inhibitors | hit rate 5.4% among 310,000 | AID 2551; further: potency means the concentration at half of the fitted maximal effect; on the % scale 0 is the no-effect control and ±100 the full control effect; nearly all actives have a fitted effect of over 60% in size
Target sequence (P51450 whole entry, looked up, the tested form may be a part): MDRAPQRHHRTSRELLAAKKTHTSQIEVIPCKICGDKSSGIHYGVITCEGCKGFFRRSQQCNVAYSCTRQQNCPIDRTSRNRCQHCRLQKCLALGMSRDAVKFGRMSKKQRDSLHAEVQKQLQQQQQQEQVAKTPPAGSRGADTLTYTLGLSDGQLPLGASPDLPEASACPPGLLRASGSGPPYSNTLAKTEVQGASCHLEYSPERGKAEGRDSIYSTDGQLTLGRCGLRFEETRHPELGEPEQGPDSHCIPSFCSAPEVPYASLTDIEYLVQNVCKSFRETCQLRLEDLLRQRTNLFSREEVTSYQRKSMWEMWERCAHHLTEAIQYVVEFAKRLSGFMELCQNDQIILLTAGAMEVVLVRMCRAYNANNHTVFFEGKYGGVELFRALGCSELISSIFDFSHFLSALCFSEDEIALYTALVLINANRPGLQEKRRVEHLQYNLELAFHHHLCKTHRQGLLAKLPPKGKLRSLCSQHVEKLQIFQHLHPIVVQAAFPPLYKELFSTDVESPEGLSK
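In this cell-based reporter format, copper sulfate (700 uM final) drives Gal4–ROR gamma fusion expression from a metallothionein promoter in Drosophila Schneider cells; compounds preincubated 1 hr, reporter read after 20 hr at ambient temperature.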
Giardia killer – Giardia lamblia killing; hit rate 0.15% among 340,000; activity change, % at 7.66 µM, hits read low; Giardia lamblia trophozoite viability; in the data active means activity change below about -80%; inconclusive means between about -30% and that limit;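 further: parasites exposed to compound for two days anaerobically before the ATP read; on the % scale 0 is the no-effect control and ±100 the full control effect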
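Trophozoites 100 cells/well + cpd; 48 hrs, 37 deg C, anaerobic. ATPLite 1-Step added, 15-30 min RT, luminescence read (ATP-based viability).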
p53 reactivation – mutant p53 re-activation in reporter cells. hit rate 0.063% among 320,000. H1299 p53-A138V BP100-luciferase reporter, luminescence, 24 h. AID 504706. Potency, µM (titrated, usually from 92.2 µM), without a hit: at the top dose activity change, positive = activation, usual class: activators; further: potency means the concentration at half of the fitted maximal effect; % of control where 0% means no effect; nearly all actives have a fitted effect of over 45% in size
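p53-null H1299 cells stably carrying temperature-sensitive p53-A138V and a BP100-luciferase reporter were pinned with compounds (4-point, 1:5 series) and held 24 hrs at 37 deg C. Luminescence was read 10 min after detection reagent.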
* = called active by the depositor; ? = inconclusive; . = not tested or not shown; [ ] = dose if it differs, or a comment. Unless noted, the call rests on the fitted dose curve; in most records, active means well fitted curve in the direction sought with a large enough effect; inconclusive means small, poorly fitted or top-dose-only effect, or another doubt; inactive means no such curve, though single readings can be large; an effect the other way counts as inactive or inconclusive.

SMILES | Gal4-VP16 FLuc | BRCA1 expr up | ELG1 DNA repair | RORgamma inh | Giardia killer | p53 reactivation
CCNc1nc(=S)nc(NC(C)C)[nH]1 | 12.6µM* | 5.6% | 6.1% | 10µM* | -16.9 | -11.1%
O=C(CSc1nnc(NC2CCCCC2)s1)Nc1ccc2c(c1)C(=O)c1ccccc1C2=O | -20.5% | 4.47µM* | ? | ? | 7.0 | 19.1%
O=C(Nc1ncc(Cc2cccc(Cl)c2)s1)C1CCCO1 (configuration not stated) | 8.8% | ? | ? | ? | 7.8 | 0.7%
Cc1cc(C(=O)Nc2ccccc2Cl)c2ccccc2n1 | 15.7% | -28.4% | 1.7% | -0.5% | 0.4 | .
O=C(Nc1cccc(-c2nc3ccccc3o2)c1)c1ccc(N2C(=O)C3C4C=CC(C4)C3C2=O)cc1 (configuration not stated) | -3.7% | -30.3% | 16.4µM* | 30.3% | -9.9 | -5.1%
Cn1ccnc1SCC(=O)n1c2c(c3ccccc31)CCCC2 | -29.8% | -4.5% | -1.7% | 14.1µM* | 30.7 | -3.4%
O=C(N/N=C/c1ccccn1)c1ccc(NC(=O)c2ccc(F)cc2)cc1 | 10.9% | 23.7% | -6.1% | -6.3% | 38.0 | -1.9%
NC(=O)c1nsc(C(=O)N(Cc2ccco2)C(C(=O)NCc2ccc(F)cc2)c2ccc(O)cc2)c1N (configuration not stated) | 6.7% | -44.1% | 11.6µM* | 13.2% | 3.8 | -8.3%
CCN(C(=S)Nc1ccccc1F)C1CCCCC1 | 2.6% | -29.8% | 0.8% | 12.6µM* | -23.7 | 1.3%
CCCCC(=O)NNC(=S)NCc1ccccc1 | -4.3% | 0.0% | 2.0% | 14.1µM* | -5.8 | -4.1%
CCC(SC1=NCCS1)C(=O)Nc1nnc(-c2ccccc2OC)s1 (configuration not stated) | 15.8µM* | -26.2% | 18.4µM* | 6.31µM* | -9.1 | -1.2%
COc1cc(Br)cc(/C=N/NC(=O)Cc2ccc(C(F)(F)F)cc2[N+](=O)[O-])c1O | 0.355µM* | -88.7% | -8.1% | 0.141µM* | -7.3 | ?
C[C@@H](NC(=O)c1ncn(Cc2ccccc2)c1C(=O)N[C@H](C)c1ccccc1)c1ccccc1 | . | -9.9% | 0.0% | . | 10.1 | -6.0%
O=C(CC(=O)Nc1cccc(Cl)c1)N/N=C\c1ccccc1 | -14.6% | 1.7% | -9.1% | 39.2% | 2.7 | -4.8%
Cc1cc(NC(=O)CSc2nccn2-c2cccc(C)c2C)no1 | 1.1% | -21.1% | ? | -4.0% | 4.0 | -2.5%
CCn1cc(C(=O)NCc2ccc(C)cc2)c(=O)c2cc(S(=O)(=O)N(C)C3CCCCC3)ccc21 | . | -40.8% | . | . | . | .
COc1cc([N+](=O)[O-])cc(/C=N/NC(=O)Cn2nccc2C)c1O | ? | -31.4% | -17.1% | 3.55µM* | 22.8 | 5.8%
C/C(CCc1ccc2c(c1)OCO2)=N\NC(=S)NC(C)C | 4.47µM* | -4.9% | 1.3% | 2.24µM* | -10.6 | 0.7%
CNC(=O)c1[nH]cnc1C(=O)Nc1ccc(C)cc1 | 4.47µM* | -9.0% | ? | 3.98µM* | -11.5 | 8.2%
Cc1cc2c(ccc3c2no[n+]3[O-])nn1 | 3.3% | -3.4% | -0.6% | 3.4%[10 µM] | -16.6 | 15.1%
CCOc1cc(/C=C/C(=O)c2ccc(OC)c(CN3CCOCC3)c2)cc(Br)c1O | -11.6% | -77.5% | 18.3µM* | ? | -15.7 | -0.8%
COc1cc2c(cc1OC)C1CCC3=C([C@H](C)OC3=O)N1CC2 (some centres not stated) | 0.7% | . | . | -28.8% | . | .
O=C(O)c1cccc(N2C(=S)N=C(Nc3ccccc3)C23CCCCC3)c1 | 16.4%[10 µM] | 16.2% | -2.2% | -1.2% | -1.4 | 4.4%
CC(C)(C)c1ccc(-c2n[nH]c(=S)n2/N=C/c2ccncc2)cc1 | 14.1µM* | 60.9% | -0.5% | ? | -14.8 | 2.3%
COc1cccc(/C=N/NC(=O)CSc2nnc(C)n2-c2ccccc2)c1O | 20µM* | -78.1% | -15.4% | 7.08µM* | -0.5 | 16.4%
SMILES | Gal4-VP16 FLuc | BRCA1 expr up | ELG1 DNA repair | RORgamma inh | Giardia killer | p53 reactivation
CC(Oc1ccc(F)cc1F)C(=O)NNC(=S)NCC1CCCO1 (configuration not stated) | ? | -0.1% | -10.7% | 11.2µM* | -4.4 | -8.4%
S=C(Nc1cc(Cl)ccc1Oc1ccccc1)N1CCN(c2ccccn2)CC1 | ? | -76.8% | -14.2% | 11.2µM* | 15.5 | 7.4%
Cc1ccc(NC(=O)Cc2c[nH]c3ccccc23)cc1S(=O)(=O)N1CCCCCC1 | -7.9% | -19.4% | 20.6µM* | ? | -13.5 | 4.6%
CSc1cccc(NC(=S)N2CCC(N(C)C3CCCCC3)CC2)c1 | 7.3% | -64.2% | 14.1% | -14.4% | -12.3 | 4.0%
O=C1c2ccccc2C(=O)c2[nH]cnc21 | ? | -44.4% | ? | 11.2µM* | ? | ?
COc1ccc(C)cc1NC(=O)C1CC(=O)N(CCc2ccc(F)cc2)C1 (configuration not stated) | . | 0.0% | . | . | -6.4 | .
O=C(Oc1c(CN2CCOCC2)cc(Cl)c2cccnc12)c1ccccc1F | 2.24µM* | -77.6% | 10.3µM* | 1.12µM* | 16.1 | 5.6%
COc1ccc(Cl)cc1NC(=O)Nc1ccccc1C(N)=O | -9.0% | 42.0% | 0.0% | 5.8% | -8.5 | 0.5%
COc1ccccc1/C=C1\SC(=S)N(Nc2nc(C)cc(C)n2)C1=O | -15.3% | -12.4% | 1.3% | 11.2µM* | -5.3 | 7.4%
COC(=O)N/N=C/c1cn(Cc2ccc(F)cc2)c2ccccc12 | 2.6% | -41.3% | 0.0% | 45.2% | 1.7 | -1.9%
COc1cc(NC(=O)C2CCCN(c3ncccn3)C2)cc(OC)c1 (configuration not stated) | -1.5% | -2.5% | -24.0% | ? | -3.8 | -16.8%
N#Cc1ccsc1NC(=O)c1ccccn1 | 5.01µM* | 46.6% | ? | 2.82µM* | -1.3 | ?
CN(C)c1ccc(/C=C/c2nnnn2-c2ccccc2)cc1 | 2.5% | 3.98µM* | ? | ? | -1.0 | ?
OC(Cc1ccccc1)c1ncc(-c2ccc3ccccc3c2)[nH]1 (configuration not stated) | . | -36.1% | . | . | . | .
Nc1ccc(C(=O)OCC(=O)N2CCOCC2)cc1[N+](=O)[O-] | -13.9% | 11.2µM* | ? | -37.4% | -14.5 | ?
CC1=NN(C(=O)c2c(Br)cnn2C)C(O)(C(F)(F)F)C1 (configuration not stated) | 7.94µM* | -6.1% | 4.8% | 5.62µM* | 24.8 | -0.5%
CCOC(=O)[C@@H]1[C@H]2COc3ccc(Br)cc3[C@@H]2N2C(=O)N(c3cccc(Cl)c3)C(=O)[C@@]12C | . | -9.5% | -1.9% | . | 7.3 | -3.6%
COCCSc1nnc(NC(=O)C2CCN(C(=O)c3ccco3)CC2)s1 | 1.3% | -9.9% | 2.7% | ? | -7.2 | 4.1%

Source: PubChem
